MITF inh = blocks MITF activity; 0.28% of 37,000 active; inhibition, % (test concentration not listed); TRPM1 promoter luciferase, luminescence, 24 h; in the data active means inhibition above about 85%; inconclusive means no clear call, values can overlap the other calls; inactive means below about 68%;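 further: human melanocyte line stably carrying TRPM1 promoter luciferase reporter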
YB-1 expression = YB-1 expression inhibition | AID 434959 | delta delta Cp (YB-1 minus CDIP) (concentration not given with the values) | 0.37% of 30,000 active | U2OS, qRT-PCR YB-1 vs CDIP delta delta Cp, 16 h; stronger effect = higher value; zero = DMSO, each unit about twofold;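 active means delta delta Cp rounded down to an integer at or above 3, about 3 SD of DMSO wells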;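 further: higher means less YB-1 transcript or more CDIP transcript relative to DMSO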
NOMO-1 viab = STK33 inhibitor candidate reducing NOMO-1 cell viability; NOMO-1 AML viability, CellTiter-Glo luminescence, 72 h; inhibition, % (no concentration beside the values); 7.5% of 37,000 active; in the data active means inhibition above about 80%; inconclusive means no clear call, values can overlap the other calls
Hedgehog inh = blocks Sonic Hedgehog signaling; Shh-LIGHT2 Gli-luciferase reporter, 30 h; inhibition, % (concentration not given with the values); 2.1% of 22,000 active;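 active means mean inhibition across valid replicates above about 65%, limit read from the data; inconclusive means mean under the limit, yet half or more replicates past it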;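 further: pathway switched on by Shh-conditioned medium diluted 1 in 25 in low serum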
PD-1 reverse act = reversal of PD-1 mediated T-cell inhibition | primary human CD4 T cells, PD-L1 beads, CellTiter-Glo 96 h | activation, % (no concentration beside the values) | 29,000 tested, under 10 active | AID 2316; call rule not given here;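 further: 0% = median vehicle wells and 100% = positive control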
Numbers without * were called inactive. Rows were chosen to be rich in hits. Some 7.4% of all compounds tested hit in one or more screens of this group.

For C[C@@H]1CN([C@H](C)CO)C(=O)c2cccc(NC(=O)Nc3ccc(F)cc3)c2O[C@H]1CN(C)CC1CCCCC1 the results were MITF inh 32.8, YB-1 expression 0.102, NOMO-1 viab 112.5*, Hedgehog inh 14.6 and PD-1 reverse act -6.3.
`C[C@H](CO)N1C[C@H](C)[C@H](CN(C)Cc2ccc(C(F)(F)F)cc2)Oc2ccc(NC(=O)c3ccncc3)cc2CC1=O` gave MITF inh -1.6, YB-1 expression 0.0495, NOMO-1 viab 32.4, Hedgehog inh 12.5 and PD-1 reverse act -1.8.
For C[C@@H]1CN([C@H](C)CO)C(=O)Cc2cc(NC(=O)NC3CCCCC3)ccc2O[C@@H]1CN(C)Cc1ccccc1 the results were MITF inh 10.7, YB-1 expression 0.325, NOMO-1 viab 41.5, Hedgehog inh 19.0 and PD-1 reverse act -0.9.
For C[C@@H]1CN([C@H](C)CO)C(=O)c2cc(NS(C)(=O)=O)ccc2O[C@H]1CN(C)CC1CC1 the results were MITF inh -2.3, YB-1 expression 0.343, NOMO-1 viab -10.2, Hedgehog inh -6.6 and PD-1 reverse act 1.5.
Screening COC(=O)C[C@H]1C(C)(C)C(=O)[C@@H]2C[C@@]3(O)C4=CC(=O)O[C@@H](c5ccoc5)[C@]4(C)CCC3[C@@]1(C)C2=O (some centres undefined) returned MITF inh -50.8, YB-1 expression 0.119, NOMO-1 viab 104.2* and Hedgehog inh 85.5*.
O=C(N/N=C/c1ccc(F)cc1)c1ccccn1 was read as YB-1 expression 0.205.
C[C@@H]1CN([C@@H](C)CO)C(=O)c2cc(NC(=O)Nc3ccc(C(F)(F)F)cc3)ccc2O[C@H]1CN(C)S(=O)(=O)c1cccs1 was read as MITF inh -7.3, YB-1 expression -0.159 and NOMO-1 viab 93.1*.
For COc1ccccc1-c1noc(CCC(=O)Nc2ccccc2C)n1 the results were MITF inh 9.0, NOMO-1 viab -2.4 and PD-1 reverse act -0.2.
For Cc1ccc(S(=O)(=O)N(C)C[C@@H]2Oc3c(NC(=O)Nc4ccc(F)cc4)cccc3C(=O)N([C@@H](C)CO)C[C@H]2C)cc1 the results were MITF inh -16.5, YB-1 expression 0.0961, NOMO-1 viab 1.2, Hedgehog inh -0.1 and PD-1 reverse act 1.2.
Screening C[C@@H]1O[C@@H](O[C@H]2[C@H](O[C@H]3CC[C@@]4(C)C(CC[C@]5(C)C4CC=C4C6CC(C)(C)CC[C@]6(C(=O)O[C@@H]6O[C@H](CO[C@@H]7O[C@H](CO)[C@@H](O[C@@H]8O[C@@H](C)[C@H](O)[C@@H](O)[C@H]8O)[C@H](O)[C@H]7O)[C@@H](O)[C@H](O)[C@H]6O)CC[C@]45C)C3(C)C)OC[C@H](O)[C@@H]2O)[C@H](O)[C@H](O)[C@H]1O (some centres undefined) returned YB-1 expression 0.298 and Hedgehog inh 5.9.
`C[C@@H]1CN([C@@H](C)CO)C(=O)c2cccc(NC(=O)C3CCCCC3)c2O[C@H]1CN(C)CC1CCCCC1` gave MITF inh 12.7, YB-1 expression 0.0975, NOMO-1 viab 95.3* and Hedgehog inh -20.8.
Screening CSc1nc2ccccc2c(=O)n1C returned MITF inh -29.1, YB-1 expression 0.16, NOMO-1 viab 11.0, Hedgehog inh -4.6 and PD-1 reverse act -0.2.
Screening C[C@@H]1CN([C@H](C)CO)C(=O)c2cc(NC(=O)Cc3ccccc3)ccc2O[C@H]1CN(C)S(=O)(=O)c1ccccc1 returned MITF inh -12.0, YB-1 expression 0.173, NOMO-1 viab -3.9 and PD-1 reverse act -1.3.
Screening C[C@H](CO)N1C[C@H](C)[C@H](CN(C)Cc2ccc(Oc3ccccc3)cc2)Oc2c(NC(=O)C3CCCCC3)cccc2C1=O returned MITF inh 8.9, YB-1 expression 0.727, NOMO-1 viab 109.4*, Hedgehog inh 38.7 and PD-1 reverse act -1.6.
O=C(NCCc1ccccc1)N1c2ccccc2Sc2ccccc21 was read as MITF inh 43.4, YB-1 expression -0.278, NOMO-1 viab 51.8, Hedgehog inh 91.9* and PD-1 reverse act -0.1.
`C[C@@H]1CN([C@H](C)CO)C(=O)c2cccc(N(C)C)c2O[C@H]1CN(C)Cc1ccc2c(c1)OCO2` gave MITF inh 2.5, YB-1 expression 0.244, NOMO-1 viab 19.4 and Hedgehog inh -1.2.
`COC(=O)CCN(C(=O)c1ccc(OC(C)=O)cc1)c1ccccn1` gave MITF inh -11.8 and NOMO-1 viab 103.7*.
`CCCCCC(=O)Cc1cc(O)c(O)c2c1C(=O)Oc1cc(O)c(C(=O)O)c(CCCCC)c1O2` gave MITF inh 28.6, YB-1 expression 0.553, NOMO-1 viab 107.7*, Hedgehog inh 74.8* and PD-1 reverse act -9.8.
For C[C@@H]1CN([C@H](C)CO)C(=O)CCCn2cc(nn2)CO[C@H]1CN(C)CC1CCCCC1 the results were YB-1 expression -0.0926.
C[C@@H]1CN([C@H](C)CO)C(=O)Cc2cc(NC(=O)Cc3ccccc3)ccc2O[C@@H]1CN(C)Cc1ccc(Oc2ccccc2)cc1 was read as MITF inh 2.7, YB-1 expression 0.0119, NOMO-1 viab 115.6*, Hedgehog inh 32.2 and PD-1 reverse act -4.6.
`COc1ccc(CN(C)C[C@H]2Oc3ccc(NS(=O)(=O)c4ccc(Cl)cc4)cc3CC(=O)N([C@H](C)CO)C[C@H]2C)cc1` gave MITF inh 5.7, YB-1 expression -0.242, NOMO-1 viab 25.9 and Hedgehog inh 8.8.
Cc1ccc(S(=O)(=O)NCC(=O)Nc2ccc(Cl)cc2Cl)cc1 was read as MITF inh 0.0, NOMO-1 viab 6.3 and PD-1 reverse act 0.5.
Cc1nn(C(C)(C)C)c(OC(=O)c2ccc(Cl)cc2)c1S(=O)(=O)c1ccccc1 was read as MITF inh 30.5, NOMO-1 viab 121.1* and PD-1 reverse act -3.2.
For C[C@H](CO)N1C[C@H](C)[C@H](CN(C)Cc2ccc(C(=O)Nc3ccccc3N)cc2)Oc2ccc(N(C)C)cc2CC1=O the results were MITF inh 36.7, YB-1 expression -0.207, NOMO-1 viab 141.1* and PD-1 reverse act -1.8.
For O=C1c2cccc(O)c2C(=O)c2c(O)cccc21 the results were MITF inh -3.8, YB-1 expression 0.107, NOMO-1 viab 42.1 and Hedgehog inh 24.2.
Screening C[C@@H]1CN([C@@H](C)CO)C(=O)c2cccc(NC(=O)C3CCCCC3)c2O[C@H]1CN(C)Cc1ccc(-c2ccccc2)cc1 returned MITF inh 60.5, YB-1 expression -0.0701, NOMO-1 viab 81.4*, Hedgehog inh 11.9 and PD-1 reverse act -3.8.

Bioassay records: PubChem BioAssay, Broad Institute
